This note sets out measurements from PubChem BioAssay (NCI).

Molecules are shown by their SMILES. About 83,000 compounds went through this panel and 20% of them were active in at least one assay; those are over-represented in the sample as a whole.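 Values shown are percent growth following 48 h exposure of cells in 96-well plates to a single concentration of compound; below 10 was considered active.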 Values without a mark were called inactive. Activity calls are given as the source filed them.

Among the test systems are SR leukemia; RPMI-8226 leukemia; OVCAR-8 ovarian; OVCAR-5 ovarian; OVCAR-4 ovarian; SK-OV-3 ovarian; IGROV1 ovarian; OVCAR-3 ovarian; HS 578T breast; NCI/ADR-RES ovarian; T-47D breast; BT-549 breast; MDA-MB-435 melanoma; SW-620 colon; MCF7 breast; HCT-116 colon; HCC-2998 colon; KM12 colon.
Holding throughout (experiment): NCI-60 one-dose screen, 48 h (100 = growth as untreated, 0 = no growth, -100 = all killed)
Common to all, as to settings: 10 µM unless noted

`CCCCCCCCCCCCCCCCCCOc1ccccc1CC(=O)OCC[N+]1(C)CCOCC1`: the growth in the test with SR leukemia was 50.7%; in the test on RPMI-8226 leukemia, 59.7%; with OVCAR-8 ovarian, 41%; with OVCAR-5 ovarian, 63.1%; with OVCAR-4 ovarian it was 60.5%; in the test on SK-OV-3 ovarian, 100%. Further, the growth in the test on IGROV1 ovarian is -9.88% (active); in the test on OVCAR-3 ovarian, 65.4%; in the test on HS 578T breast, 55.1%; with NCI/ADR-RES ovarian, 104%; with T-47D breast, 84.9%; in the test on BT-549 breast, 82.9%. Moreover, the growth in the test on MDA-MB-435 melanoma was 82.4%; in the test with SW-620 colon it was 77.1%; in the test on MCF7 breast, 79.8%; in the test on HCT-116 colon, 65.6%; with HCC-2998 colon, 71.8%; in the test with KM12 colon, 65.8%.
`CC(C)CCSc1nc(Nc2ccccc2)c(C#N)c(-c2ccccc2)n1`: the growth in the test on SR leukemia was 27.2%; with RPMI-8226 leukemia it was 73.9%; with OVCAR-8 ovarian it was 42.7%; in the test on OVCAR-5 ovarian, 64.9%; in the test with OVCAR-4 ovarian it was -7.19% (active); in the test with SK-OV-3 ovarian, 69.1%. Moreover, the growth in the test with IGROV1 ovarian is 17.3%; in the test on OVCAR-3 ovarian it was 57.6%; in the test on HS 578T breast, 14.3%; in the test with NCI/ADR-RES ovarian it was 52.4%; in the test on T-47D breast, 58.3%; in the test with BT-549 breast, 62.1%. Also, the growth in the test with MDA-MB-435 melanoma is 94%; with SW-620 colon, 56.9%; with MCF7 breast, 45.6%; in the test on HCT-116 colon, 27.5%; in the test with HCC-2998 colon, 46.3%; in the test on KM12 colon, 89.9%.
`Cn1cc(-c2nonc2-c2c[nH]c3ccccc23)c2ccccc21`: the growth is 11.6% with SR leukemia; 8.96% (active) in the test with RPMI-8226 leukemia; 16% in the test on OVCAR-8 ovarian; 25.9% in the test on OVCAR-5 ovarian; 30.5% in the test on OVCAR-4 ovarian; 18.9% with SK-OV-3 ovarian. The growth with IGROV1 ovarian was 24.4%; in the test on OVCAR-3 ovarian it was -17.7% (active); in the test with HS 578T breast it was 6.76% (active); in the test with NCI/ADR-RES ovarian, 5.05% (active); in the test on T-47D breast, 25.9%; in the test with BT-549 breast it was 18.7%. Besides, the growth was -45.3% (active) with MDA-MB-435 melanoma; 22.4% in the test with SW-620 colon; 14.3% in the test with MCF7 breast; 5.44% (active) with HCT-116 colon; 11.1% in the test with HCC-2998 colon; 7.64% (active) with KM12 colon.
`CCN1C(=O)N(CC)C2C1NN=c1s/c(=C\c3ccccc3Br)c(=O)n12` (configuration not stated): the growth with SR leukemia is 13.6%; in the test with RPMI-8226 leukemia, 15.5%; in the test on OVCAR-8 ovarian, 1.17% (active); in the test with OVCAR-5 ovarian, 28%; in the test on OVCAR-4 ovarian it was 49.7%; in the test on SK-OV-3 ovarian, 38.1%. In addition, the growth is 16.9% in the test on IGROV1 ovarian; 2.96% (active) in the test on OVCAR-3 ovarian; 16.1% in the test on HS 578T breast; 7.75% (active) in the test with NCI/ADR-RES ovarian; 85.5% in the test on T-47D breast; 16.3% with BT-549 breast. Further, the growth with MDA-MB-435 melanoma is -15.7% (active); in the test with SW-620 colon, 20.3%; in the test on MCF7 breast, 13.6%; in the test with HCT-116 colon it was 6.2% (active); in the test with HCC-2998 colon, 10.7%; in the test with KM12 colon, 10.3%.
For the compound `O=C(N/N=C/c1ccc([N+](=O)[O-])cc1)c1ccc2nc(-c3ccc(Cl)cc3)[nH]c2c1`, the growth in the test with SR leukemia is -8.49% (active); in the test with RPMI-8226 leukemia, 10.8%; in the test with OVCAR-8 ovarian it was 21.6%; with OVCAR-5 ovarian, 53.2%; in the test on OVCAR-4 ovarian, 23%; in the test on SK-OV-3 ovarian, 60.5%. In addition, the growth in the test on IGROV1 ovarian was 19.1%; in the test on OVCAR-3 ovarian it was 11.3%; in the test with HS 578T breast, 36.8%; in the test with NCI/ADR-RES ovarian it was 77.3%; in the test with T-47D breast, 10.5%; in the test with BT-549 breast, 14%. The growth is 47.6% with MDA-MB-435 melanoma; 12.7% in the test with SW-620 colon; 0.723% (active) in the test on MCF7 breast; 14.6% in the test with HCT-116 colon; 14.9% in the test with HCC-2998 colon; 13% in the test with KM12 colon.
As for `O=C(Cn1nnc([N+](=O)[O-])n1)c1ccccc1`, the growth in the test with SR leukemia is 84.3%; with RPMI-8226 leukemia, 40.6%; in the test on OVCAR-8 ovarian, 101%; with OVCAR-5 ovarian, 114%; in the test with OVCAR-4 ovarian, 91.5%; in the test on SK-OV-3 ovarian it was 99.8%. Moreover, the growth was 96.1% with IGROV1 ovarian; 100% with OVCAR-3 ovarian; 106% with HS 578T breast; 98.4% in the test with NCI/ADR-RES ovarian; 78.9% in the test with T-47D breast; 113% in the test with BT-549 breast. Besides, the growth in the test with MDA-MB-435 melanoma is 85.4%; with SW-620 colon it was 91.1%; with MCF7 breast it was 80.9%; with HCT-116 colon, 60%; with HCC-2998 colon, 102%; with KM12 colon, 95.9%.
Consider `N#Cc1nc2c(S(=O)(=O)c3ccccc3)c(N)n(Cc3cccnc3)c2nc1C#N`, for which the growth was 36.1% in the test on SR leukemia; 99.2% in the test on RPMI-8226 leukemia; 70.9% in the test with OVCAR-8 ovarian; 96.5% in the test on OVCAR-5 ovarian; 92.4% with OVCAR-4 ovarian; 76.9% in the test on SK-OV-3 ovarian. For the same compound, the growth in the test with IGROV1 ovarian was 46.1%; in the test with OVCAR-3 ovarian, 73.4%; in the test on HS 578T breast, 59.5%; in the test with NCI/ADR-RES ovarian it was 94.6%; in the test on T-47D breast, 58.6%; with BT-549 breast, 65.4%. Moreover, the growth with MDA-MB-435 melanoma was 94.9%; in the test on SW-620 colon, 77.7%; in the test on MCF7 breast, 91.3%; with HCT-116 colon it was 98.2%; with HCC-2998 colon, 104%; with KM12 colon it was 102%.
`O=C(O)c1cn(C2CC2)c2cc(N3CCN(C(=O)N/N=C/c4ccccc4)CC3)c(F)cc2c1=O`: the growth with SR leukemia was 54.4%; in the test on RPMI-8226 leukemia, 104%; with OVCAR-8 ovarian, 96.3%; in the test on OVCAR-5 ovarian it was 110%; with OVCAR-4 ovarian it was 102%; in the test on SK-OV-3 ovarian, 95.8%. Moreover, the growth was 102% in the test with IGROV1 ovarian; 102% in the test on OVCAR-3 ovarian; 105% in the test with HS 578T breast; 97.4% with NCI/ADR-RES ovarian; 91.4% with T-47D breast; 92.6% with BT-549 breast. In addition, the growth with MDA-MB-435 melanoma is 106%; with SW-620 colon, 110%; with MCF7 breast it was 97.3%; in the test with HCT-116 colon, 108%; with HCC-2998 colon it was 99.9%; in the test on KM12 colon it was 94.8%.
As for `COCC[C@H]1CCC/C=C/[C@@H]2C[C@H](O)C[C@H]2[C@H](O)/C=C/C(=O)O1`, the growth with SR leukemia is 2.43% (active); in the test with RPMI-8226 leukemia it was 11.1%; in the test with OVCAR-8 ovarian, 5.65% (active); with OVCAR-5 ovarian, 9.73% (active); with OVCAR-4 ovarian, 26.6%; in the test with SK-OV-3 ovarian, 33.6%. The growth with IGROV1 ovarian is 16.1%; in the test on OVCAR-3 ovarian, -47.8% (active); with HS 578T breast it was 30.1%; in the test with NCI/ADR-RES ovarian, 3% (active); in the test on T-47D breast it was -10.9% (active); in the test with BT-549 breast, 5.84% (active). The growth was 9.56% (active) in the test on MDA-MB-435 melanoma; -20.8% (active) in the test with SW-620 colon; -8.53% (active) in the test with MCF7 breast; -66.7% (active) in the test on HCT-116 colon; 2.4% (active) in the test on HCC-2998 colon; -51.4% (active) with KM12 colon.
